Sampled rows, rich in hits. Any-hit rate of the full collection: about 2.2%.
ADAM17 inh: ADAM17 inhibitors, primary screen, biochemical, QFRET | AID 720648, 2013 | recombinant ADAM17, EDANS/DABCYL FRET peptide cleavage | actives 0.83% (n = 370,000) | Disintegrin and metalloproteinase domain-containing protein 17 (Homo sapiens), P78536 | inhibition, % at 6.95 µM;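 active = inhibition above the mean of compounds lying between control limits plus 3 SD, set per campaign, cut at about 8.5% in these data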
Target sequence (P78536 215-824 limits assumed): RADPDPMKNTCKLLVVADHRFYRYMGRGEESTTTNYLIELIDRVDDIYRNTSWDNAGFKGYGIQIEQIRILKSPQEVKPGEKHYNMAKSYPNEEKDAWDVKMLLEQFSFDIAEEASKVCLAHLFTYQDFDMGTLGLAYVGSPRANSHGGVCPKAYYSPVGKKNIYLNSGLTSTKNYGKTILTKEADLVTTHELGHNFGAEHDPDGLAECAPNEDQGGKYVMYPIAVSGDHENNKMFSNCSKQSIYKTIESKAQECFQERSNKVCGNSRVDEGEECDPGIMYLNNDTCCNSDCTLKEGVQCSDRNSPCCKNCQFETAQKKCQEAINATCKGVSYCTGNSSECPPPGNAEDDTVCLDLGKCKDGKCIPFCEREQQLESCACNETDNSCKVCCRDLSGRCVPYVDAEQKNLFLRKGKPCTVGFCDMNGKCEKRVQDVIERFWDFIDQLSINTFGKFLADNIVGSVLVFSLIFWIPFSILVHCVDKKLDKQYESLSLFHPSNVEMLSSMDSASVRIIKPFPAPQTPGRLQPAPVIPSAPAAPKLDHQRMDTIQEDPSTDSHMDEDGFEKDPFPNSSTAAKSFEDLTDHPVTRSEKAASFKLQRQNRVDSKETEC
GC-B act: human GC-B receptor activators, primary screen, HEK293 GC-B cells, cGMP TR-FRET, EC30 CNP | AID 1920062, 2024 | Atrial natriuretic peptide receptor 2 (Homo sapiens), P20594 | activation, % at 10 µM | actives 0.11% (n = 370,000) | 0% at EC30 CNP, 100% saturating CNP;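 active = activation at 10 µM reaching about 35% in either raw or pattern-adjusted values, limit read from the data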
GC-A act: GC-A stimulated cGMP production enhancers – HEK293 GC-A cells, cGMP TR-FRET, EC30 ANP, primary screen. Atrial natriuretic peptide receptor 1 (Homo sapiens), P16066. actives 0.14% (n = 370,000). 0% at EC30 ANP, 100% saturating ANP. activation, % at 10 µM. AID 1671463, 2021; in the data active = activation above about 40%
KLK7 zymogen act: proKLK7 zymogen activators, primary screen, biochemical, fluorescence intensity. purified proKLK7, EDANS-DABCYL substrate fluorescence; 100% is mature enzyme control, 0% vehicle. actives 0.9% (n = 370,000). activation, % at 7 µM. Kallikrein-7 (Homo sapiens), P49862. AID 652039, 2013;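 active = activation above the mean of all tested compounds plus 3 SD, computed per campaign excluding outliers beyond control limits, cut at about 13% in these data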
ADAM10 inh: human ADAM10 inhibitors, primary screen, biochemical, QFRET, HTS; recombinant ADAM10, EDANS/DABCYL FRET peptide cleavage, 3 h; inhibition, % at 7 µM; actives 0.62% (n = 370,000); AID 720582, 2013;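 active = inhibition above a per-campaign cutoff equal to the mean of compounds falling between control-based bounds plus 3 SD, cut at about 20% in these data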
proKLK7 act conf: proKLK7 zymogen activators, confirmation, biochemical, fluorescence intensity, triplicate | activation, % at 7 µM | AID 686949, 2013 | shares compounds with KLK7 zymogen act | actives 68% (n = 3,200) | purified proKLK7, EDANS-DABCYL substrate fluorescence; scaled: vehicle 0, mature enzyme 100;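 active = activation, as change over the incubation, above the mean of all tested compounds plus 3 SD, cut at about 13% in these data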
EDANS interfere: EDANS-DABCYL substrate optical interference, artefact control for kallikrein-7 zymogen activator project, biochemical, fluorescence intensity, high throughput; shares compounds with KLK7 zymogen act; no enzyme, 4 h; solvent 0%, active enzyme control 100%; activation, % at 7 µM; actives 80% (n = 3,200); AID 686952, 2013;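 active = activation above the all-compound mean plus 3 SD, ignoring values outside control-based bounds, cut at about 4.8% in these data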;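 also: value is the 4 h activation minus the activation read at time zero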
K7 EDANS ctr: EDANS fluorescence interference in dose response, no enzyme; shares compounds with KLK7 zymogen act; EDANS-DABCYL peptide fluorescence interference; EC50, µM; actives 20% (n = 250);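 active = compounds that raise the fluorescence signal in this interference counterscreen, with EC50 at or below 10 µM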;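 also: intact quenched peptide substrate alone read at 355 nm excitation and 520 nm emission; signal is fluorescence gain from T0 to T4 after four hours at room temperature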
Each line names hits and unclear results; the compound was inactive in the other large screens (follow-up assays come after a bar, where shown).

O=S1(=O)c2ccc(N3CCC[C@H]3CO)cc2OCCCN1C1CC1	none
O=S(=O)(Nc1cccc(-c2cn3cccnc3n2)c1)c1ccc(Cl)cc1	KLK7 zymogen act 27.8 | proKLK7 act conf inactive | EDANS interfere 6.4
O=C(NCc1ccccc1)c1ccc(S(=O)(=O)N2CCCc3ccccc32)cc1	none
CCCOc1ccc2cc(-c3ccccn3)c(=O)oc2c1	KLK7 zymogen act 25 | proKLK7 act conf 55 | EDANS interfere 67
CCCCOC(=O)C1=C(C)N(C)C(=O)NC1c1cc2c(cc1Br)OCO2 (configuration not stated)	none
COc1ccc(-c2cc(=O)c3cc(OC)ccc3o2)cc1	none
COc1ccc(C2Nc3ccccc3C(=O)N2NC(C)=O)c(OC)c1 (configuration not stated)	KLK7 zymogen act 21 | proKLK7 act conf 20 | EDANS interfere 16 | K7 EDANS ctr inactive
CCOC(=O)CC[C@H]1CC[C@]2(CCCN(S(=O)(=O)C3CCCCC3)C2)O1	none
Cc1ccc(Cn2c(=N)c(C(=O)NCC3CCCO3)cc3c(=O)n4ccccc4nc32)cc1 (configuration not stated)	none
O=C(COC(=O)c1ccccc1NCCO)Nc1cccc(S(=O)(=O)NC2=NCCCCC2)c1	KLK7 zymogen act 17 | proKLK7 act conf inactive | EDANS interfere inactive
COc1ccc2[nH]c(=O)c(C(c3nnnn3CC3CCCO3)N3CCc4ccccc4C3)cc2c1 (configuration not stated)	KLK7 zymogen act 20 | proKLK7 act conf inactive | EDANS interfere 9.9
CCOC(=O)c1cn(C2CC2)c2c(F)c(NCCCN(C)C)c(F)cc2c1=O	KLK7 zymogen act 20 | proKLK7 act conf inactive | EDANS interfere 12
COc1ccc(-c2noc(C3CCCN(C(=O)NC4CCC(C)CC4)C3)n2)cc1 (configuration not stated)	none
C=CC[C@@H](CC(=O)N[C@H](CO)Cc1ccccc1)C(=O)N[C@H](COC(=O)[C@@H](CC=C)CC(=O)OC(C)(C)C)Cc1c[nH]c2ccccc12	none
O=C(NCCO)c1cccc(-c2cnc3cccnn23)c1	KLK7 zymogen act 54 | proKLK7 act conf 38 | EDANS interfere 37
Cc1ccc(C)c(OCc2cc(C(=O)N(C)Cc3ccccn3)no2)c1	none
O=C(COC(=O)Cc1ccc(Cl)cc1)NCc1ccc2c(c1)OCO2	none
CC1C2=C(CC(C)(C)CC2=O)NC2=C1C(=O)CC(C)(C)C2	KLK7 zymogen act 19 | proKLK7 act conf 74 | EDANS interfere 73
Cc1cccc(NC(=O)[C@H]2CC(=O)O[C@@H]2c2ccccc2)c1C	none
COC(=O)CN1C(=O)C2(C(C#N)=C(N)Oc3n[nH]c(-c4cccs4)c32)c2ccccc21 (configuration not stated)	none
CCOc1ccc(Oc2c(Cl)cnn(Cc3cccc4ccccc34)c2=O)cc1	none
O=C(NN1C(=O)c2ccccc2NC12CCCCC2)c1ccccc1	none
O=C(COC(=O)c1ccccc1Br)NCC1CCCCC1	none
CCCN(CCC)CCCNC(=O)c1cc2c(=O)n(CC)c3ccccc3c2s1	KLK7 zymogen act 18.8 | proKLK7 act conf inactive | EDANS interfere inactive
O=C(NC1CCC1)c1ccc(C#CC2CC2)c[n+]1[O-]	none
Cc1ccc(-n2nc(C)c3c2NC2=C(C(=O)CC(C)(C)C2)C3c2ccccc2OCC(=O)O)cc1 (configuration not stated)	KLK7 zymogen act 44 | proKLK7 act conf 33 | EDANS interfere 35
CCN(CC)c1ccc2c(C)c(CO)c(=O)oc2c1	KLK7 zymogen act 50.3 | proKLK7 act conf 50.6 | EDANS interfere 36.0 | K7 EDANS ctr inactive
CC(C)(C)NC(=O)CC1C[C@H](C(=O)N2CCCCC2)[C@@]2(C)c3[nH]c4ccccc4c3CCN2C1=O (some centres not stated)	none
COc1ccc(-c2nnc(SCC(=O)Nc3ccc(S(=O)(=O)Nc4cc(C)nc(C)n4)cc3)n2-c2ccc(OC)cc2)cc1	none
COc1ccc(S[C@]2(C(=O)N(C)C)CC(=O)N(S(=O)(=O)c3ccc(F)cc3)[C@@H]2c2ccc(OC)cc2)cc1	none
CCOC(=O)NN1C(=O)c2ccccc2NC1c1ccc(OC)cc1 (configuration not stated)	KLK7 zymogen act 36 | proKLK7 act conf 20 | EDANS interfere 23
C[C@H](O)[C@@H]1CN2CCc3c([nH]c4c(-c5ccc6c(c5)OCO6)cccc34)[C@@H]2C[C@@H]1N(C)C(=O)c1ccccc1F	none
CC(=O)Nc1cncc(-c2ccc(CN(C)C)cc2)n1	none
COc1ccc(-c2cc(-c3ccccc3)nc3ncnn23)cc1	KLK7 zymogen act 15 | proKLK7 act conf inactive | EDANS interfere inactive
CCCCCCN1CCN(C2CN(Cc3cn(Cc4cccc(Cl)c4)nn3)S(=O)(=O)C2)CC1 (configuration not stated)	none
O=C(Nc1nc2c(s1)CCc1ccccc1-2)c1cccs1	KLK7 zymogen act 14 | proKLK7 act conf inactive | EDANS interfere 15
Cc1cccc(-c2cccc3c4c([nH]c23)[C@@H]2C[C@H](N(C)C(=S)Nc3ccc(C#N)cc3)[C@H]([C@H](C)O)CN2CC4)c1	none
Cn1c(C(=O)NC2CCCCC2)cc2c(=O)n3ccccc3nc21	KLK7 zymogen act 83 | proKLK7 act conf 81 | EDANS interfere 75
Cc1ccccc1C(=O)NNC(=S)NC(=O)c1ccc(Cl)cc1Cl	none
O=C(Nc1cccc(O)c1)c1cc2nc(-c3ccccc3)cc(-c3ccccc3)n2n1	KLK7 zymogen act 96 | proKLK7 act conf inactive | EDANS interfere inactive
COC(=O)c1cc(NC(=O)CC(=O)c2cccc(N)c2)cc(C(=O)OC)c1	KLK7 zymogen act 15 | proKLK7 act conf inactive | EDANS interfere inactive
COc1ccc(C(=O)Nc2cccc(OC(=O)c3ccc(C)c(C)c3)c2)cc1	none
c1cc(-c2ccc(N3CCOCC3)cc2)n2cnnc2c1	KLK7 zymogen act 66.9 | proKLK7 act conf 69.4 | EDANS interfere 67.2
CCn1c(=O)c2cc(C(=O)NCCCOC)sc2c2ccccc21	KLK7 zymogen act 15.4 | proKLK7 act conf inactive | EDANS interfere inactive
CCOc1ccc(-n2c(SCC(=O)Nc3ccc4c(c3)OCCO4)nnc2-c2ccncc2)cc1	none
CCN(CC)C(=O)CC[C@H]1CC[C@]2(CCCN(C(=O)C(C)(C)C)C2)O1	none
CC(=O)c1cccc(-c2ccc3c(c2)C(C)(Cc2ccccc2C#N)C(=O)N3)c1 (configuration not stated)	none
